Source: PubChem (several laboratories)
GluA2 TARP mod: modulates AMPAR-stargazin complexes; O88602+P19491; HEK293 GluA2+stargazin, membrane potential dye (FDSS), glutamate EC50; hits were called plate by plate, in both directions; calls only at 30 µM; actives 3.5% (n = 40,000); AID 1259245;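 active = any of four per-well response measures lying three or more SD from its plate-wide compound average, in either direction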
GIRK2 act: Activators of human GIRK2-containing channels. P48051. HEK293 GIRK2/NPY4 cells, thallium flux fluorescence. activation (% efficacy), % for hits at 37.5 µM. 34,000 tested, under 10 active;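 active = primary screen hit, no activity in plain HEK293 cells, and in GIRK2-only cells above 5% efficacy rising with concentration; inactive = the rest, including fluorescent compounds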;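 also: efficacy is normalized control-subtracted fluorescence 15 s after thallium addition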
Target sequence (P48051 whole entry, looked up): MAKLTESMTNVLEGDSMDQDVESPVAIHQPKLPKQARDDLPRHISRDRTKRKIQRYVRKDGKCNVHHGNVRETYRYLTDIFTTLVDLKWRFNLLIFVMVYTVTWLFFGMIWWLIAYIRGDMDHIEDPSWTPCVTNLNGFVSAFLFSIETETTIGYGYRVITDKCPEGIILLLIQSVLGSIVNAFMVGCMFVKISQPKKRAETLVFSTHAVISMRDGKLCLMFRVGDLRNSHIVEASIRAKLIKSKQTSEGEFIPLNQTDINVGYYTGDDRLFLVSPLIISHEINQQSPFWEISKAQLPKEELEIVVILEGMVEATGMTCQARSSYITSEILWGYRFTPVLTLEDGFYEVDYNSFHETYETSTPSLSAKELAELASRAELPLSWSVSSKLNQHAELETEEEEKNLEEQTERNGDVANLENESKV
An asterisk follows results filed as active; i = inactive; / = no result shown; + = active, no number; ! = not active in a repeat. The full list was thinned out, with hits kept by preference.

SMILES	GluA2 TARP mod	GIRK2 act
COCC(=O)N1CCCc2ccc(NC(=O)Cc3ccccc3Cl)cc21	i	i
COc1ccccc1/C=C(\C#N)C(N)=C(C#N)C#N	+	i
COc1ccc(S(=O)(=O)N2CCCC2CNC(=O)c2cccc(Cl)c2)cc1 (configuration not stated)	i	/
Cc1ccc(C(CNC(=O)C(=O)NC2CC2)N(C)C)cc1 (configuration not stated)	+	i
CC(C)C(=O)NCCCn1nc(-c2ccco2)ccc1=O	i	i
COc1ccc(OC)c2sc(N(CCN3CCOCC3)C(=O)c3ccn(C)n3)nc12	i	i
COc1ccccc1N1CCN(CC(O)COC2CCCC2)CC1 (configuration not stated)	i	i
COc1ccc(C)cc1N1CCn2c1nc1c2c(=O)n(Cc2cc(C)ccc2C)c(=O)n1C	i	/
COc1ccc(-c2nsc(C(=O)N3CCN(c4cccc(Cl)c4)CC3)c2N)cc1	/	i
CC(C)c1ccc(NC(=O)c2sccc2N(C)S(=O)(=O)c2ccccc2)cc1	+!	i
COc1ccc(-c2c(C)nn3c(NCc4ccccc4)cc(C)nc23)cc1OC	i	i
CC(=O)NC1C(O)C(O)C(CO)OC1n1nc(-c2ccc(C)cc2)n(C(C)C)c1=S (configuration not stated)	/	i
CCN1CCc2nc(-c3ccccc3)n(CC(=O)Nc3cccc(SC)c3)c(=O)c2C1	/	i
Cc1nnc(NC(=O)CSc2nc(-c3ccccc3)c(N)s2)s1	i	i
O=S(=O)(NC1(c2nc(-c3cnccn3)no2)CCCCC1)c1ccc(F)c(Cl)c1	+	i
COc1ccc(Cl)cc1NC(=O)NCC1CCN(C(=O)Nc2ccc(F)cc2)CC1	i	i
C=CCCC(=O)NCC#CCN1CCc2ccccc2C1	i	i
Nc1sc(SCC(=O)NCc2ccc(F)cc2)nc1-c1ccccc1	+	i
O=C(CS(=O)(=O)Cc1ccccc1)N1CCN(c2nc3c(Cl)cccc3s2)CC1	+	i
COc1ccc(-n2ccn(CC(=O)Nc3ccc(OC)c(Cl)c3)c2=O)cc1	i	i
Cc1cc(C)c(S(=O)(=O)N2CCN(c3cccc(C)c3C)CC2)c(C)c1	+	/
Cc1ccc(C)c(NC(=O)Cn2c(=O)c(CNc3ccccc3)cc3cc4c(cc32)OCCO4)c1	+	i
CCOc1ccc(C(=O)NCC(c2ccc(F)cc2)N2CCOCC2)cc1OCC (configuration not stated)	i	/
Cn1c(=O)c2cc(C(=O)N3CCN(C(=O)c4ccco4)CC3)sc2n(C)c1=O	i	i
COc1ccccc1C1C=C(c2ccc(Cl)cc2)Nc2nc(NS(C)(=O)=O)nn21 (configuration not stated)	i	/
SMILES	GluA2 TARP mod	GIRK2 act
Cc1ccc(S(=O)(=O)N2CCCc3ccc(NS(=O)(=O)c4ccccc4)cc32)cc1	+	i
COc1ccc(N2CCN(C(CNS(=O)(=O)c3ccc(C)cc3)c3cccnc3)CC2)cc1 (configuration not stated)	i	/
CC(C)CCN1C(=O)C(C)(C)COc2ccc(NC(=O)COc3ccc(F)cc3)cc21	+	/
Cc1n[nH]c(C)c1S(=O)(=O)N1CCC(Cn2c(C)nc3ccccc32)CC1	i	i
COc1ccccc1-c1ccc(=O)n(CC(=O)N2CCCCC2)n1	i	i
Cc1ccc(C(CNC(=O)Cc2cccc3ccccc23)N(C)C)cc1 (configuration not stated)	+	i
Cc1ccc(-c2nnc(CN3CCN(Cc4ccccc4)CC3)o2)cc1	i	i
Cc1onc(-c2ccccc2Cl)c1C(=O)N1CCC(c2ccsc2)CC1	+	i
O=C(/C=C/c1ccccc1)N1CCOC(c2ccc(C(F)(F)F)cc2)C1 (configuration not stated)	/	i
Cc1cc2nc(NC(=O)c3ccc(S(=O)(=O)C(C)C)cc3)sc2cc1C	i	i
CC(C)CS(=O)(=O)Nc1ccc(CC(=O)N(C)C)cc1	i	i
COCCNC(=O)C(=O)Nc1c2c(nn1-c1ccc(Cl)cc1)CS(=O)(=O)C2	+	/
COCC(=O)NCC1(c2cccs2)CCOCC1	i	i
O=C(NCC1CCN(c2ncccn2)CC1)Nc1cccc(C(F)(F)F)c1	+	i
Cn1c(=O)[nH]c(=O)c2c1nc(N1CCN(CC(N)=O)CC1)n2Cc1ccccc1	+	/
N#CC1(C(=O)NCCc2ccc(F)cc2)CC1	/	i
O=C(Cn1ccc2ccn(Cc3ccccc3)c2c1=O)Nc1cccc(Br)c1	/	i
CN(C)CCCNC(=O)C(=O)Nc1ccc2c(c1)OCCO2	i	i
CC(=O)NS(=O)(=O)c1ccc(NC(=O)c2csc(-c3cnccn3)n2)cc1	+	i
COc1ccc2nc(-c3ccc(OC)c(NC(=O)c4c(OC)cccc4OC)c3)cn2n1	/	i
Cn1cc(/C=C2\SC(=O)N(CCC(=O)O)C2=O)c2ccccc21	i	/
CC(O)(CNS(=O)(=O)c1ccc(Br)cc1)C1CC1 (configuration not stated)	i	i
Cn1ccnc1N1CCN(C(=O)c2cc(Cl)ccc2Cl)CC1	i	i
O=C(NCc1cccs1)c1coc(NC(=O)c2ccco2)n1	+	i
Cn1c(=O)c2cc(C(=O)NCCC(c3ccccc3)c3ccccc3)sc2n(C)c1=O	i	i
SMILES	GluA2 TARP mod	GIRK2 act
O=S(=O)(NCC(O)c1ccc(C(F)(F)F)cc1)c1ccc(OC(F)(F)F)cc1 (configuration not stated)	+	/
CC(=O)N1CC(C(=O)NCCc2ccc(Cl)cc2)C1	i	i
Cn1nnc2c(=O)n(CC(=O)NCc3ccc4c(c3)OCO4)cnc21	i	i
COc1ccccc1N1CC(C)Cn2c1nc1c2c(=O)n(Cc2cccc(C)c2)c(=O)n1C (configuration not stated)	i	/
O=C(Nc1ccc(F)c(F)c1)c1ccc(=O)n(Cc2cccc(Cl)c2)c1	+	i
CCc1ccc(Oc2cc(N3CCC(C(=O)NCc4ccc(F)c(Cl)c4)CC3)ncn2)cc1	+	i
Cc1c(C)n2c3c(=O)n(CC(N)=O)c(=O)n(C)c3nc2n1-c1ccc(Br)cc1	i	/
O=C(NCC(c1ccco1)N1CCOCC1)NC1CCCCC1 (configuration not stated)	i	i
CCSc1ccc(C(=O)Nc2ccc3ncsc3c2)cc1	i	i
C#CCn1c(=NC(=O)c2cc(C)nn2CC)sc2c(OC)ccc(OC)c21	i	i
Cc1cc(C)c(S(=O)(=O)NC(C)C)cc1N(C)S(=O)(=O)c1ccccc1	+	/
COc1cc(COCC2CCN(C(=O)C3CC3)CC2)cc(OC)c1	i	i
COc1cc(C)c(C)cc1S(=O)(=O)NCCC(O)C(C)(C)C (configuration not stated)	i	i
COc1ccc(N2CCCS2(=O)=O)cc1NC(=O)Nc1ccc(Cl)c(Cl)c1	i	i
Cc1ccc(-c2csc(NC(=O)c3ccc(S(=O)(=O)C(C)C)cc3)n2)cc1	i	/
COc1ccc(-c2ccc3c(N)c(-c4ccc(C#N)cc4)sc3n2)cc1	+	i
Cc1ccc(NC(=O)c2cc(-c3cccs3)nc3c2c(C)nn3C2CCS(=O)(=O)C2)cc1 (configuration not stated)	+	i
